Screening data: PubChem BioAssay, several laboratories
PTK2B oligo ant – antagonists of Pyk2 self-association, primary screen, Q293 cells, FERM NanoBiT luminescence, HTS. active compounds read low. 0.83% of 99,000 active. Protein-tyrosine kinase 2-beta (Homo sapiens), Q14289. z-score (the deposit names both 25 µM and 10 µM);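 active means Z-score of -3 or lower, scaled per plate to the spread of control and sample wells; inactive means z-score above -3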;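 further: negative z-score means lost luminescence so less FERM oligomerization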
Cav3 T inh – Cav3.2 calcium influx blockers – cell-based, Fluo-4 calcium fluorescence, FDSS, MLSMR library, primary screen; AID 449739, 2010; Voltage-dependent T-type calcium channel subunit alpha-1H (Homo sapiens), O95180; 4% of 100,000 active; Cav3.2-expressing cells; active compounds read low; B-score at 10 µM;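 active means single-dose well whose peak fluorescence ratio is a statistical outlier from its plate by either plate-standardised score or position-corrected B-score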
Mac1 fbg enh – enhancers of CD11b/CD18 adhesion to fibrinogen, primary screen, K562 cells, luminescence. Integrin beta-2 (Homo sapiens) + Integrin alpha-M (Homo sapiens), P05107+P11215. ATPlite luminescence. activation, % at 10 µM. 0.07% of 93,000 active;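 active means 10 µM primary screen giving 50% or more activity, confirmed by 40% or more on retest at that dose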
MRP1 act – H69AR viability gain despite doxorubicin, primary screen, MRP-1 activator project, H69AR cells, CellTiter-Glo; viability rescue; viability increase, % at 10 µM; 0.61% of 140,000 active; AID 799, 2007;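 active means viability gain under doxorubicin at or above a set limit, the compound median plus 3 SD, cut at about 4.7% in these data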;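 further: MRP-1 overexpressing cells given doxorubicin 25 µM after compound pretreatment; 18-22 h compound pretreatment then 72 h with doxorubicin before readout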
MRP resist rev – reversal of MRP1-mediated doxorubicin resistance, primary screen, H69AR cells, doxorubicin co-treatment | differential viability (reversal), % at 10 µM | 0.04% of 85,000 active | H69AR cells + 2 uM doxorubicin, CellTiter-Glo, 72 h | AID 602, 2007;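 active means viability drop by adding the cancer drug above about 55%, with treated viability meeting a 40% cutoff, limit read from the data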;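 further: larger differential means the compound sensitizes cells more to doxorubicin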
Mac1 fbg inh – inhibitors of CD11b/CD18 adhesion to fibrinogen, primary screen, K562 cells, luminescence; Integrin beta-2 (Homo sapiens) + Integrin alpha-M (Homo sapiens), P05107+P11215; ATPlite luminescence; Mn2+ added to activate the integrin; inhibition, % at 10 µM; 0.54% of 93,000 active;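 active means primary inhibition of 50% or more at 10 µM, then 40% or more on retest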
Large screens that a line does not name were inactive. Compounds with a hit are over-represented: about 4.1% of the library has one in this group of screens.

Cc1ccc(C)c(N2CCN(C(=O)c3ccc4nc(-c5ccco5)c(-c5ccco5)nc4c3)CC2)c1	MRP1 act 9.9
CCCN1C=CC(=C/C=C(\C#N)C(=O)OCC)C=C1	none (no result: PTK2B oligo ant)
Cc1ccc(C=Nc2ccccc2C(N)=O)o1	none (no result: PTK2B oligo ant, Cav3 T inh, Mac1 fbg enh, MRP resist rev, Mac1 fbg inh)
O=C(N=Nc1c(O)[nH]c2ccc(Cl)cc12)c1cc(-c2cccs2)nc2ccccc12	none (no result: PTK2B oligo ant, Cav3 T inh, Mac1 fbg enh, MRP resist rev, Mac1 fbg inh)
N#CC1=C(SCC(=O)NC23CC4CC(CC(C4)C2)C3)NC(=O)C(C#N)C12CCCCC2 (stereo unspecified)	PTK2B oligo ant -3.32, Cav3 T inh -3.21 (no result: Mac1 fbg enh, Mac1 fbg inh)
CC(C)CCNC(=O)c1cc([N+](=O)[O-])ccc1N1CCOCC1	none (no result: PTK2B oligo ant, Cav3 T inh, MRP resist rev)
COc1ccc(N2CCN(C(c3ccccc3)c3nnnn3Cc3ccc(F)cc3)CC2)cc1 (stereo unspecified)	Cav3 T inh -4.6
Cc1cc(C(F)(F)F)n(-c2nc(C(=O)Nc3ccccc3Oc3ccccc3)cs2)n1	Cav3 T inh -4.37 (no result: PTK2B oligo ant, MRP resist rev)
O=C(Nc1ccc(NC(=O)c2ccco2)cc1)c1cnccn1	none
COc1cc(/C=C/C(=O)NNc2c(F)c(F)cc(F)c2F)ccc1OC(F)F	Cav3 T inh -4.3
Cc1ccc(Cl)cc1N1CCN(C(c2cccnc2)c2nnnn2C2CCCCC2)CC1 (stereo unspecified)	Cav3 T inh -5
CCN(C(=O)Cn1c(=O)n(Cc2ccccc2)c(=O)c2ccccc21)c1cccc(C)c1	Cav3 T inh -6.4
Cc1ccc(C(=O)Nc2ccccc2-c2ccccc2)cc1S(=O)(=O)Nc1cccc(C)c1C	Cav3 T inh -6.3 (no result: Mac1 fbg enh, MRP resist rev, Mac1 fbg inh)
COc1ccc(OC)c(S(=O)(=O)Nc2ccc(Oc3ccccc3)cc2)c1	PTK2B oligo ant -3.6
COc1ccc(NC(=O)CN2CCN(CC(=O)Nc3ccccc3Cl)CC2)cc1Cl	none (no result: Mac1 fbg enh, Mac1 fbg inh)
Cc1cccc(NS(=O)(=O)c2ccc3c(c2)OCCO3)c1	none
Cc1nn(Cc2ccc(Cl)cc2)c(C)c1NC(=O)/C=C/c1cnn(C)c1	none (no result: PTK2B oligo ant, Cav3 T inh, Mac1 fbg enh, MRP resist rev, Mac1 fbg inh)
O=S(=O)(Nc1ccc2c(c1)oc1ccccc12)N1CCCC1	Cav3 T inh -5.87
COc1ccc(C(=O)N2CCN(c3nc4cc(C)ccc4cc3C#N)CC2)c(OC)c1	none
CCn1ncc(Br)c1C(=O)Nc1ccn(C23CC4CC(CC(C4)C2)C3)n1	none (no result: PTK2B oligo ant, Cav3 T inh, Mac1 fbg enh, MRP resist rev, Mac1 fbg inh)
O=C(NCc1cccs1)c1nc2c(nnn2Cc2ccccc2Cl)c(=O)[nH]1	Cav3 T inh -4.5 (no result: Mac1 fbg enh, Mac1 fbg inh)
CCCCOc1ccccc1NC(=O)Cn1c(-c2nonc2N)nc2ccccc21	Cav3 T inh -4.2 (no result: MRP resist rev)
O=C(Nc1ccc(Cc2ccncc2)cc1)C1CCC(N2C(=O)C3C4C=CC(C5CC45)C3C2=O)CC1 (stereo unspecified)	PTK2B oligo ant -4.15
C=CCNC(=O)c1ccccc1NC(=O)c1ccc(Cl)c(S(=O)(=O)Nc2ccccc2)c1	PTK2B oligo ant -3.83 (no result: MRP resist rev)
Cn1c(SCC(=O)N/N=C/C=C\c2ccccc2[N+](=O)[O-])nc2ccccc21	none (no result: PTK2B oligo ant, Cav3 T inh, MRP resist rev)
Clc1ccc(OCCSCc2nc3ccccc3[nH]2)cc1	Cav3 T inh -8.3, Mac1 fbg inh 76 (no result: MRP resist rev)
COc1cccc2c1C(=O)c1c(O)c3c(c(O)c1C2=O)C[C@@](O)(C(=O)CO)C[C@@H]3O[C@H]1C[C@H](N)[C@H](O)[C@H](C)O1	Cav3 T inh -5.7 (no result: PTK2B oligo ant, Mac1 fbg enh, MRP resist rev, Mac1 fbg inh)
O=C(NCC1(c2ccccc2)CCCC1)c1cccc(Br)c1	Cav3 T inh -7.5 (no result: Mac1 fbg enh, MRP resist rev, Mac1 fbg inh)
COc1cccc(CN(C)CC(=O)NC(=O)NCc2ccccc2)c1	none (no result: PTK2B oligo ant, Cav3 T inh, Mac1 fbg enh, MRP resist rev, Mac1 fbg inh)
O=C(CN1CCC(C(=O)c2ccc3c(c2)OCCO3)CC1)NC1CCCC1	none
COc1cccc(-c2nnc(NC(=O)c3ccc(Cl)s3)o2)c1	none (no result: PTK2B oligo ant, Cav3 T inh, Mac1 fbg enh, MRP resist rev, Mac1 fbg inh)
O=C(N/C(=C/c1cccnc1)C(=O)N1CCOCC1)c1ccccc1Br	none (no result: PTK2B oligo ant, Cav3 T inh, MRP resist rev)
CCOc1ccc(OCc2ccc(C(=O)NCc3ccncc3)o2)cc1	none
N#Cc1c(NC(=O)CCn2cnc3ccccc3c2=O)oc(-c2ccccc2)c1-c1ccccc1	Cav3 T inh -9.4
O=C(Nc1ccccc1N1CCOCC1)c1ccccc1NS(=O)(=O)c1ccc(F)c(F)c1	Cav3 T inh -3.96, Mac1 fbg inh 74.6 (no result: MRP resist rev)
O=C(c1cccs1)N1N=C(c2ccccc2)CC1c1ccccc1 (stereo unspecified)	none (no result: MRP resist rev)
CC(C)CCn1c(Cl)nc2c1c(=O)n(C)c(=O)n2C	none (no result: Mac1 fbg enh, Mac1 fbg inh)
CC(C)C(=O)Nc1cccc(C(=O)OCC(=O)c2ccc(Cl)cc2Cl)c1	PTK2B oligo ant -3.5 (no result: MRP resist rev)
CCOc1ccc(C(CCc2ccccc2)NC(=O)c2ccccc2)cc1OCC (stereo unspecified)	Cav3 T inh -5.1 (no result: MRP resist rev)
O=C(CSCc1cnn(-c2ccccc2)c1-n1cccc1)N1CCN(Cc2ccccc2)CC1	none
COc1cc(-c2nc(-c3ccccc3)c(-c3cccs3)[nH]2)cc(OC)c1OC	PTK2B oligo ant -3
CCn1ccc(C(=O)NC2=NCCS2)n1	none (no result: PTK2B oligo ant, Cav3 T inh, Mac1 fbg enh, MRP resist rev, Mac1 fbg inh)
Cc1cc(C(=O)CSc2nc3ccc(Cl)cc3[nH]2)c(C)n1CC1CCCO1 (stereo unspecified)	Mac1 fbg inh 83
CC(=O)NC(=S)Nc1ccc(NC(=O)COc2ccc(Cl)cc2Cl)cc1	Mac1 fbg enh 53 (no result: MRP resist rev)
COc1ccc(O)c(-c2[nH]ncc2C(=O)c2ccccc2)c1	PTK2B oligo ant -3.5
C(#Cc1ccc(C#CCN2CCCC2)cc1)CN1CCCC1	none (no result: MRP resist rev)
Cc1ccccc1OCC(=O)OCC(=O)c1ccc(OCc2ccccc2)cc1	none (no result: PTK2B oligo ant, Cav3 T inh, Mac1 fbg enh, MRP resist rev, Mac1 fbg inh)
Cc1c(NC(=O)c2ccc(N3CCCC3)c([N+](=O)[O-])c2)cccc1-c1nc2ccccc2s1	Cav3 T inh -4.6 (no result: MRP resist rev)
Cc1nnc(C)n1/N=C/c1cc(Br)cc(Br)c1O	Cav3 T inh -9.6
COc1ccc(OCc2n[nH]c(=S)o2)cc1	none
COC(=O)C(NC(=O)c1ccccc1)(Nc1cc(C)cc(C)n1)C(F)(F)F (stereo unspecified)	Cav3 T inh -4.2 (no result: Mac1 fbg enh, Mac1 fbg inh)
O=c1c2ccccc2nc(-c2ccc(Cl)cc2Cl)n1CCCn1ccnc1	none
Cc1nn(Cc2cccc(C(=O)NC3CCCCC3)c2)c(C)c1Cl	none (no result: Cav3 T inh, Mac1 fbg enh, Mac1 fbg inh)
CCCCCCN1C=CC(=C/C=C(\C#N)C(=O)OCC)C=C1	Cav3 T inh -3.3 (no result: Mac1 fbg enh, Mac1 fbg inh)
COC(=O)c1sc(S(=O)(=O)Nc2ccc(Br)cc2)c(C(=O)OC)c1C	Mac1 fbg inh 91 (no result: PTK2B oligo ant, Cav3 T inh, MRP resist rev)
CNCC(C)COc1ccccc1OCc1ccccc1 (stereo unspecified)	none (no result: PTK2B oligo ant, Cav3 T inh, Mac1 fbg enh, MRP resist rev, Mac1 fbg inh)
